Assay outcomes: PubChem, National Center for Advancing Translational Sciences (NCATS)
Only some compounds are listed: those with a hit (about 10% of all), similar ones and a draw of the others.
CtBP-E1A inh – CtBP/E1A binding inhibition; AlphaScreen GST-E1A/His-CtBP binding, 1536-well; stronger effect = lower value; activity change, % (test concentration not listed); 340,000 tested, 0.49% active; in the data active = activity change below about -65%; inconclusive = mostly about -30% to -63%; also: % is scaled to controls: 0 for no effect and ±100 for the full control effect
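Homogeneous bead-based format: GST-tagged E1A captured on glutathione donor beads, His-tagged CtBP on nickel acceptor beads; compounds precede bead addition by 2 h at 37 °C.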
G9a block – blocks human histone lysine methyltransferase G9a | G9a H3K9 monomethylation, AlphaScreen, 2 h | 350,000 tested, 8.8% active | Potency, µM (titrated, usually from 102 µM), inactives show at the highest dose activity, negative = inhibition, most hits filed as inhibitors | AID 504332 | Q96KQ7; also: potency is read from the fitted curve at half-maximal effect; % is scaled to controls: 0 for no effect and ±100 for the full control effect; nearly all actives have a fitted effect of over 75% in size
Target sequence (Q96KQ7 913-1193 limits assumed): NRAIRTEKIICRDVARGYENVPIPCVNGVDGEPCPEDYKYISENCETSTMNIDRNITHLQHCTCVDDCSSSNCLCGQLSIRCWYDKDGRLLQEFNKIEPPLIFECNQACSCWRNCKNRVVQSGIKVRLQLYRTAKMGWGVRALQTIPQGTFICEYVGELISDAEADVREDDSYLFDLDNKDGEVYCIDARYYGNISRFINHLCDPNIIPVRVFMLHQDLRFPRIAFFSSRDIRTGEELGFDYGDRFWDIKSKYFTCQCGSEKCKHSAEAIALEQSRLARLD
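Signal arises when biotinylated H3K9 peptide, once monomethylated, bridges streptavidin donor and antibody-captured acceptor beads. Enzyme at 20 nM was preincubated 15 min with test compounds; peptide 500 nM and SAM 20 uM then reacted for 2 h.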
Six1-Eya2 inh – blocks human Six1 binding to Eya2; Q15475+O00167; AlphaScreen GST-Six1/His-Eya2 binding, biochemical; stronger effect = lower value; activity change, % (test concentration not listed); 360,000 tested, 0.56% active; AID 651725; in the data active = activity change below about -65%; inconclusive = mostly about -30% to -63%; also: % is scaled to controls: 0 for no effect and ±100 for the full control effect
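AlphaScreen with GST-Six1 and His-Eya2 (5X mix: 250 nM and 500 nM), glutathione donor and nickel acceptor beads; buffer 50 mM Tris pH 8.0, 300 mM NaCl, 1 mM TCEP; 1 h at 37 C in the dark.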
BAZ2B block – blocks human BAZ2B; Q9UIF8; AlphaScreen BAZ2B-H3K14Ac peptide displacement; Potency, µM (doses to about 114 µM), without a hit: at the top dose activity change, negative = inhibition, usual class: inhibitors; 360,000 tested, 4.4% active; also: potency is read from the fitted curve at half-maximal effect; % is scaled to controls: 0 for no effect and ±100 for the full control effect; nearly all actives have a fitted effect of over 60% in size
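AlphaScreen displacement of biotin-H3(5-23)K14Ac peptide (50 nM final) from BAZ2B (50 nM final) in PBS pH 7.4, 0.01% Tween-20; complex preformed 30 min RT, then compounds (top 110 uM) 30 min RT, beads 20 min dark.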
JMJD2A Tudor inh – blocks the human JMJD2A Tudor domain | AlphaScreen JMJD2A-Tudor / H3K4me3 peptide binding | AID 504339 | 390,000 tested, 4.4% active | Potency, µM (series often up to 114 µM), for the others: at the highest dose activity change, negative = inhibition, usual class: inhibitors; also: potency is read from the fitted curve at half-maximal effect; % is scaled to controls: 0 for no effect and ±100 for the full control effect; nearly all actives have a fitted effect of over 50% in size
HP1b binding inh – HP1-beta chromodomain-methylated histone interaction inhibition | P83916 | AlphaScreen HP1-beta / biotin-H3K9me3 peptide binding | Potency, µM (series often up to 114 µM), inactives show at the highest dose activity change, negative = inhibition, actives largely listed as inhibitors | 390,000 tested, 0.56% active; also: potency is read from the fitted curve at half-maximal effect; nearly all actives have a fitted effect of over 70% in size
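Compound inhibition of the preformed complex between 50 nM HP1-beta and 50 nM biotinylated H3K9me3 peptide was read by AlphaScreen. Buffer was PBS pH 7.4 with 0.01% Tween-20. Incubations ran 30 min at room temperature, with 10 ug/mL donor/acceptor beads.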
* = called active by the depositor; ? = inconclusive; · = no result shown. Unless noted, calls follow the shape of the dose curve; as a rule, active = well fitted inhibition curve with a large enough effect; inconclusive = small, poorly fitted or top-dose-only effect; inactive = no such curve, though single readings can be large or run the other way.

SMILES	CtBP-E1A inh	G9a block	Six1-Eya2 inh	BAZ2B block	JMJD2A Tudor inh	HP1b binding inh
O=C(NCc1n[nH]c(=S)n1-c1ccccc1)c1ccc(S(=O)(=O)N2CCCCC2)cc1	10	8.9µM*	11	9%	?	22%
O=[N+]([O-])c1ccccc1-c1ccc(C(=S)N2CCN(c3ccccc3)CC2)o1	·	·	-13	8.9µM*	22µM*	?
O=C1OC(N2C(=O)CC[C@H]2C(=O)Nc2ccc3c(c2)OCO3)c2ccccc21 (stereo partly specified)	3	?	1	0%	-18%	18%
COc1ccc(CCNC(=O)CSc2ccccn2)cc1OC	-3	11µM*	16	?	-10%	9%
CCOC(=O)C1=CN2CCC[C@H]2CC1=O	-1	·	0	·	-10%	20%
c1ccc(CC2CCN(C3=Nc4cccc5cccc3c45)CC2)cc1	?	?	?	50µM*	22µM*	?
O=C(CCc1nnc2ccc(N3CCCCC3)nn12)NCc1ccco1	0	34%	-2	-17%	-8%	51%
